Measured values taken from the supplement of paper PMC8285479.
Values joined by “and” are separate entries in the source; they are usually repeats but may differ in a detail not shown here. Identical values can stand only once. ± gives the standard deviation of the averaged measurements. Whole data set: some 1,900 compounds, median “normalised cell viability (NPI; 0 = phenylarsine oxide control, 1 = DMSO control)” near 1, cut for the lowest 2% near 0.039. Shown is part of a subset that was picked to be rich in the lowest values.

System: NCI-H1944
Assay: normalised cell viability (NPI; 0 = phenylarsine oxide control, 1 = DMSO control) (fraction of DMSO control); NCI-H1944 is a non-small cell lung cancer line; higher = more viable cells (less compound toxicity)
Settings: 6 days
[1] = glucocorticoid arm: hydrocortisone 2.75 uM co-treatment, compound 1 µM
[2] = glucocorticoid arm: hydrocortisone 2.75 uM co-treatment, compound 5 µM
[3] = glucocorticoid arm: hydrocortisone 2.75 uM pre-treated 2 days and continued, compound 1 µM
[4] = glucocorticoid arm: hydrocortisone 2.75 uM pre-treated 2 days and continued, compound 5 µM
[5] = glucocorticoid arm: vehicle, compound 1 µM
[6] = glucocorticoid arm: vehicle, compound 5 µM
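Also: CTB read-out in 384-well plates, triplicate wells, NPI normalised per plate against 1 µM phenylarsine oxide (0) and 0.1% DMSO (1) controls.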

| Structure (SMILES) | normalised cell viability [1] | normalised cell viability [2] | normalised cell viability [3] | normalised cell viability [4] | normalised cell viability [5] | normalised cell viability [6] |
| --- | --- | --- | --- | --- | --- | --- |
| Cc1nc(N=Nc2ccc(C(=O)O)cc2)c(COP(=O)(O)O)c(C=O)c1O | 0.999 ± 0.0017 | 0.998 ± 0.02 | 1.01 ± 0.01 | 1.005 ± 0.0087 | 0.9937 ± 0.0085 | 1 ± 0.016 |
| CN(C)CCCCSC(=N)N | 1.001 ± 0.0081 | 1.01 ± 0.011 | 1.02 ± 0.026 | 1.02 ± 0.011 | 0.9953 ± 0.0064 | 0.9883 ± 0.005 |
| O=C(CCCCCCNC(=O)c1cnc(N(c2ccccc2)c2ccccc2)nc1)NO [Rocilinostat (ACY-1215)] | 0.9393 ± 0.0064 | 0.966 ± 0.011 | 0.944 ± 0.015 | 0.945 ± 0.018 | 0.9923 ± 0.0021 | 0.918 ± 0.0096 |
| O=C(CCCCCCC(=O)NO)NO [Suberoyl bis-hydroxamic acid] | 0.958 ± 0.024 | 0.833 ± 0.053 | 0.968 ± 0.021 | 0.868 ± 0.04 | 1.005 ± 0.0057 | 0.9962 ± 0.0093 |
| O=C(CCCCCCNC(=O)c1cnc(N(c2ccccc2)c2ccccc2)nc1)NO | 0.9803 ± 0.0098 | 0.922 ± 0.018 | 0.996 ± 0.021 | 0.9343 ± 0.0021 | 1.01 ± 0.01 | 0.9873 ± 0.0071 |
| NC(=S)c1ccc[n+]([C@@H]2O[C@@H](COP(=O)([O-])OP(=O)(O)OC[C@H]3O[C@@H](n4cnc5c(N)ncnc54)C(OP(=O)(O)O)[C@H]3O)C(O)C2O)c1 (some centres undefined) [Thio-NADP sodium] | 1.013 ± 0.0058 | 1.01 ± 0.026 | 1.03 ± 0.021 | 0.998 ± 0.013 | 1.013 ± 0.0058 | 1.013 ± 0.0058 |
| CC(C)c1cc(-c2ccc(F)c3ccccc23)nc(N)n1 | 0.9813 ± 0.0081 | 0.9787 ± 0.005 | 0.991 ± 0.018 | 0.993 ± 0.013 | 0.984 ± 0.025 | 1.001 ± 0.0079 |
| COc1ccc(Cl)cc1NC(=O)Nc1cc(C)nc2ccccc12 | 1.01 and 1.02 | – | – | – | 1 and 1.01 | – |
| CNCc1ccc(C)c(NC(=O)c2ccc(Nc3nc(-c4ccccc4)c4ccccc4n3)cc2)c1 | 0.965 ± 0.017 | 0.939 ± 0.017 | 0.9953 ± 0.0021 | 0.959 ± 0.015 | 0.991 ± 0.0027 | 0.988 ± 0.011 |
| Cc1cc(Nc2ccc(NC(=O)c3ccc(Nc4ccnc5ccccc45)cc3)cc2)nc(N)n1 | 0.99 ± 0.017 | -0.000696 ± 0.0048 | 0.9783 ± 0.0035 | 0.492 ± 0.5 | 1.006 ± 0.0075 | 0.000819 ± 0.0006 |
| O=C(O)C=C1CCCc2ccccc2C1O (centres undefined) | 0.987 ± 0.012 | 0.948 ± 0.026 | 0.987 ± 0.02 | 0.994 ± 0.044 | 0.983 ± 0.0069 | 0.987 ± 0.01 |
| Cc1cc(Cn2cnc3c2C[C@@H](C(=O)O)N(C(=O)C(c2ccccc2)c2ccccc2)C3)ccc1N | 1.03 ± 0.01 | 1.01 ± 0.022 | 1.023 ± 0.0058 | 1.01 ± 0.014 | 1.027 ± 0.0058 | 1.02 |
| Cc1cc2c(cc1Cl)N(C(=O)Nc1cccc3ncccc13)CC2 | 0.985 ± 0.011 | 0.965 ± 0.015 | 1 ± 0.016 | 1.03 ± 0.084 | 0.9793 ± 0.0086 | 0.992 ± 0.007 |
